A selection: hits, their analogues and other compounds. The true share with any hit is near 4.8%.
Mdm2-MdmX inh = disrupts the human Mdm2-MdmX interaction; O15151+Q00987; SaOS-2 split-luciferase Mdm2/MdmX complementation, luminescence; inhibition, % at 8 µM; hit rate 3% among 330,000; AID 485346;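 active = inhibition of at least 50% at 8 µM in the primary screen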
Target sequence (O15151 whole entry, looked up): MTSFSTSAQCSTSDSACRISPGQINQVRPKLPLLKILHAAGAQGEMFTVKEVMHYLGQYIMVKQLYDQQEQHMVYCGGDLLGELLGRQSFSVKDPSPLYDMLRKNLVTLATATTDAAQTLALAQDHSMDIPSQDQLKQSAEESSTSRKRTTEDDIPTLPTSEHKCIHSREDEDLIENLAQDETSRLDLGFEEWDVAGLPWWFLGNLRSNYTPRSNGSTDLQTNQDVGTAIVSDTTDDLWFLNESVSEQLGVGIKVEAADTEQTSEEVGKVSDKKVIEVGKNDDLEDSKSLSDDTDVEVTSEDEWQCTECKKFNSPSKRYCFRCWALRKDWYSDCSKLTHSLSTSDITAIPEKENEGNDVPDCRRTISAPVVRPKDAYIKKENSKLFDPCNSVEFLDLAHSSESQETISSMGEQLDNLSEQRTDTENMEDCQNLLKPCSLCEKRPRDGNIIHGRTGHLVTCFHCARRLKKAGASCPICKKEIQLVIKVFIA
Target sequence (Q00987 whole entry, looked up): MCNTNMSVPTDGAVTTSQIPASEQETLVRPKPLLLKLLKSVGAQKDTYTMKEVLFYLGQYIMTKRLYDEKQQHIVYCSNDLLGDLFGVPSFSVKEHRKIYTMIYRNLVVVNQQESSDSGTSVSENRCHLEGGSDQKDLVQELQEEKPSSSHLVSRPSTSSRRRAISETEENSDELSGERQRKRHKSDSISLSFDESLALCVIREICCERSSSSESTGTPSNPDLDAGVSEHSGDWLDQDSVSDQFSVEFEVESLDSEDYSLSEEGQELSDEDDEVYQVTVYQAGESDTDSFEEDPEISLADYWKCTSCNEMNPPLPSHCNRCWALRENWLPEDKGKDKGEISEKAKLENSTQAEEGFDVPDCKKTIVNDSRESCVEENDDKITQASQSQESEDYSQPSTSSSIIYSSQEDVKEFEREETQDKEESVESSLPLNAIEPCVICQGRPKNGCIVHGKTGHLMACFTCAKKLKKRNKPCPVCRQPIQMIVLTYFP
CSC inhib = cancer stem cell inhibition | cancer stem cell-like cells viability, luminescence | inhibition, % at 7.5 µM | hit rate 1.1% among 300,000; in the data active = inhibition above about 75%; inconclusive = no clear call, values can overlap the other calls; tested in HMLE shEcad cells
Beta apoptosis = blocks beta cell apoptosis; INS-1E cytokine-induced death, ATP luminescence, 48 h; percent of positive-control rescue, neutral wells zero; hit rate 0.8% among 300,000; AID 435005; protection from apoptosis, % (concentration not given with the values);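 active = Every replicate reaches about 75%, or at least half do and their mean reaches it too, limit read from the data; inconclusive = At least half of replicates reach the limit but their mean does not; inactive = Under half of replicates reach the limit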;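 also: 0% = cytokine-treated negative control wells and 100% = positive control rescue; higher means more ATP so stronger rescue from cytokine killing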
MPTP block = inhibitors of mitochondrial permeability transition pore. isolated mouse mitochondria, Ca2+ swelling absorbance, 30 min. inhibition, % at 10 µM. hit rate 1.4% among 360,000;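 active = inhibition of 50% or more, scaled per plate between neutral and stimulator controls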;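 also: 0% = DMSO wells given calcium and 100% = 1 mM EGTA wells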
Calb FLC = C. albicans growth modulation with fluconazole. C. albicans CaCi-2 (fluconazole-resistant clinical isolate) + fluconazole, Alamar Blue growth, 48 h. growth inhibition, % (no concentration beside the values). hit rate 0.57% among 300,000;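 active = growth inhibition above about 58% in most replicates, limit read from the data, passing the limit was not always enough; inconclusive = exactly half the replicates above a set limit; inactive = most replicates below a set limit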;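 also: all wells also contain fluconazole at 8 µg/ml as a sub-toxic cotreatment; 0% = median of DMSO wells and 100% = median of geldanamycin control wells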
Mdm2-MdmX conf = confirmation of human Mdm2/MdmX interaction inhibitors; shares compounds with Mdm2-MdmX inh; Mdm2-MdmX binding, luminescent assay; inhibition, % at 8 µM; hit rate 55% among 10,000; AID 489028; in the data active = inhibition above about 40%
Full FLuc ctr = full-length luciferase inhibition in Mdm2/MdmX counter-screen; shares compounds with Mdm2-MdmX inh; SaOS-2 full-length luciferase counterscreen, luminescence; inhibition, % at 8 µM; hit rate 77% among 6,200;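 active = mean inhibition at 8 µM reaching about 37%, which flags the compound as non-specific, limit read from the data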;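 also: p53-null SaOS-2 cells with luciferase driven by a doxycycline-inducible promoter; compound on cells about two nights before reading with doxycycline added after day one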
An asterisk follows results filed as active; ? = inconclusive; . = no result given.

SMILES | Mdm2-MdmX inh | CSC inhib | Beta apoptosis | MPTP block | Calb FLC | Mdm2-MdmX conf | others
COc1ccc(CNc2cc(C)nc3ccc(OC)cc23)cc1 | 51.7* | -5.1 | 17.8 | 1.2 | -1.3 | 27.9
CN(CC1CCCO1)S(=O)(=O)c1ccc(C(=O)Nc2nc(-c3ccccn3)cs2)cc1 (stereo not drawn) | 88.8* | 69.6 | 103.9* | -1.7 | . | 80.3* | Full FLuc ctr=27.4
NC1(C#Cc2ccc3oc(=O)c(-n4cc(-c5ccsc5)nn4)cc3c2)CCCCC1 | 94.0* | 13.6 | -2.1 | 6.2 | . | 14.8
O=C(OCc1c(-c2ccccc2)ncc2ccccc12)c1ccc(C(F)(F)F)cc1 | 78.4* | 7.9 | 6.1 | -0.7 | . | 0.4
O=c1[nH]c(=O)n(C2CC(O)C(CO)O2)cc1Br (stereo not drawn) | . | . | . | -0.1 | . | .
C=CC[C@@H](CC(=O)NCCO)C(=O)NCCOC(=O)[C@@H](CC=C)Cc1ccc(F)cc1 | -8.1 | 5.8 | -3.6 | -0.5 | . | .
Cc1c(O)ccc2c(-c3ccccc3)cc(=O)oc12 | 32.8 | 15.6 | 4.7 | 1.8 | 26.1 | .
O=C1CC(c2ccccc2Br)c2cc3c(cc2N1)CCC3 (stereo not drawn) | 58.1* | 66.6 | 4.2 | . | -9.5 | 61.5* | Full FLuc ctr=55.9*
CCCCC(=O)NC(c1ccccc1Cl)c1ccc2cccnc2c1O (stereo not drawn) | 80.4* | 99.3* | 105.6* | 6.7 | 4.5 | 90.5* | Full FLuc ctr=22.5
CCOC(=O)c1c(-c2ccc(F)cc2)csc1NC(=O)c1c(-c2ccccc2)noc1C | 84.7* | 20.6 | 4.9 | 3.0 | 15.5 | 50.0* | Full FLuc ctr=48.2*
CCOc1ncccc1C(=O)N1CCN(c2cc(Cl)ccc2C)CC1 | 61.2* | 56.8 | 5.8 | 1.0 | 24.4 | 59.4* | Full FLuc ctr=81.2*
Cc1cc(Br)cn2c(Cc3ccsc3)c(-c3ccc(Cl)cc3)nc12 | . | . | . | 1.8 | . | .
O=C1CC(N(CCc2ccccc2)C(=S)Nc2ccccc2)C(=O)N1c1ccc(F)cc1 (stereo not drawn) | 12.1 | 38.1 | 12.9 | 4.2 | 9.9 | .
CCOc1ccc(C(=O)Nc2cc(C)c3c(=O)oc4ccccc4c3n2)cc1 | 64.8* | 0.6 | -3.4 | -1.7 | 0.6 | -21.1
O=C1NC[C@H](Cc2ccc(O)cc2)N(C[C@@H]2CCCN2C[C@H](Cc2ccccc2)N2C[C@H](Cc3ccc(O)cc3)N(CC3CCCCCC3)C(=O)C2=O)C1=O | . | . | . | -5.5 | . | .
CSC(SC)=C(C#N)C(=O)c1ccccc1 | 13.0 | 71.2 | -3.3 | 6.2 | -5.0 | .
Cc1ccc2nc(-c3ccc(NC(=S)NCCC(C)C)cc3)sc2c1 | -144.0 | 1.8 | 0.4 | 3.6 | 0.2 | .
Cc1ccc(Cl)cc1NC(=O)N[C@@H](CC(C)C)C(=O)O | 8.4 | -6.1 | -14.5 | 0.3 | -6.0 | .
O=C(/C=C/c1ccc2c(c1)OCO2)NCCSCc1ccc(Cl)cc1Cl | -12.7 | . | . | -1.3 | -2.4 | .
CCOC(=O)/C=c1\s/c(=C\c2ccccc2C)c(=O)n1CC(=O)NCc1ccc2c(c1)OCO2 | 92.1* | 44.7 | 9.5 | 1.0 | -4.8 | 67.5* | Full FLuc ctr=44.1*
COc1cc2cc(CN(CCc3ccccc3C)C(=S)NCCCN3CCOCC3)c(=O)[nH]c2cc1OC | 51.8* | 2.0 | 0.4 | 0.6 | -5.0 | 20.2
Cc1cccc(C(=O)Nc2ccc(NC(=O)c3cccc(C)c3)cc2)c1 | . | . | . | 1.2 | . | .
COc1ccc(NC(=S)N(CCCN2CCCC2)Cc2cccn2Cc2ccc(Cl)cc2)cc1Cl | 84.8* | 41.9 | 56.7 | 2.8 | -9.7 | 56.8* | Full FLuc ctr=54.4*
COC(=O)c1c(NC(=O)c2ccc([N+](=O)[O-])o2)sc2c1CCN(C(C)C)C2 | 97.4* | 28.9 | 7.9 | -1.1 | 2.4 | 98.5* | Full FLuc ctr=47.7*
Cc1csc(CNc2ncnc3ccc(-c4cccnc4)cc23)c1 | 12.1 | . | 1.0 | 0.4 | . | .
SMILES | Mdm2-MdmX inh | CSC inhib | Beta apoptosis | MPTP block | Calb FLC | Mdm2-MdmX conf | others
O=C1CC(c2cc(Br)ccc2F)c2cc3c(cc2N1)CCC3 (stereo not drawn) | 65.9* | 82.4* | 40.2 | 0.0 | 0.7 | 55.8* | Full FLuc ctr=95.0*
O=C(Cc1cccs1)NCCSc1c(-c2ccc(Cl)cc2)[nH]c2ccccc12 | 77.0* | 71.2 | 36.9 | 1.3 | -6.0 | 25.2
CC1CCCCN1S(=O)(=O)c1ccc(C(=O)Nc2nnc(-c3ccccc3Cl)o2)cc1 (stereo not drawn) | 40.8 | 42.0 | . | -24.1 | 9.7 | .
CC(=O)Oc1c(-c2ccc(Br)o2)oc2ccccc2c1=O | 92.7* | 21.5 | 1.8 | 3.0 | 84.8* | 41.1* | Full FLuc ctr=29.9
COc1ccc(OCC(=O)Nc2ccc3oc(-c4ccncc4)nc3c2)cc1 | -4.6 | -0.6 | -9.5 | 4.2 | 37.1 | .
CC(C)Nc1nnc(SCC(=O)N2CCN(C(=O)c3ccco3)CC2)s1 | 1.2 | . | 6.6 | -2.3 | . | .
CC1=NN(c2ccc(F)cc2)C(=O)C1C(c1cccc(O)c1)c1c(C)[nH]n(-c2ccc(F)cc2)c1=O (stereo not drawn) | 5.5 | -15.8 | -3.9 | 3.1 | -1.8 | .
COC(=O)c1ccc(C)c(NC(=O)c2c(-c3ccccc3)noc2C)c1 | -1.9 | -5.8 | 6.1 | -1.8 | -5.4 | .
Cc1cc(Oc2nc3c(C)cccn3c(=O)c2/C=C(\C#N)S(=O)(=O)c2ccc(Cl)cc2)ccc1Cl | 56.7* | 46.5 | 44.4 | -1.1 | -4.6 | -1.2
CC1CN(c2ccc(S(=O)(=O)N3CCCC3)cn2)CC(C)O1 (stereo not drawn) | -19.7 | -23.5 | -5.0 | -0.5 | -0.6 | .
COC(=O)C1=C(C(=O)OC)[C@@H]2N(C)c3ccccc3[C@@]23C[C@@H](C(=O)OC)N(C(=O)c2ccc(Br)cc2)C3=N1 | 68.1* | 13.3 | -17.3 | 0.7 | 15.1 | 17.1
c1ccc(Nc2nc(-c3ccccn3)cs2)cc1 | -158.8 | 6.5 | 1.1 | -0.4 | ? | .
O=C(C1=C[C@@H](c2csc3ccccc23)C[C@@H](OCc2ccc(CO)cc2)O1)N1CCN(Cc2ccc3c(c2)OCO3)CC1 | 53.5* | 62.0 | 27.0 | -3.9 | -3.0 | 46.1* | Full FLuc ctr=53.1*
O=C(/C=C/c1cn(-c2ccccc2)nc1-c1cccnc1)c1ccco1 | 51.5* | 66.7 | -5.0 | 1.7 | 56.2 | 33.6
COC(=O)[C@]12CCCCC=C1N(Cc1ccccc1)C(=O)[C@H](CC(=O)NCCCCc1ccccc1)C2 | . | . | . | 0.1 | . | .
CC(C)CNC(=O)C1C(=O)Nc2ccccc2C(=O)N1C1CCCCC1 (stereo not drawn) | . | . | . | -2.1 | . | .
CC#CCN1c2ccccc2[C@]23C[C@@H](C(=O)OC)N(C(=O)c4ccc(Br)cc4)C2=NC(C(=O)OC)=C(C(=O)OC)[C@H]13 | 95.5* | 40.4 | -4.6 | . | 13.8 | 75.7* | Full FLuc ctr=68.1*
CCCC(=O)Nc1ccc(-c2csc(N/N=C\c3ccncc3)n2)cc1 | 64.7* | 12.8 | 3.8 | 1.4 | -6.8 | 7.3
